From PubChem BioAssay (NCATS)
Records with an inconclusive call do not appear. Calls of active or inactive are those of the source. Calls come from the whole dose curve; as a rule, active = well fitted curve in the direction sought with a large enough effect; inconclusive = small, poorly fitted or top-dose-only effect, or another doubt; inactive = no such curve, though single readings can be large; an effect the other way counts as inactive or inconclusive.

Columns and labels:
[1] = molecular target: Cytochrome P450 3A4 (Homo sapiens) (UniProt P08684); assay: qHTS Assay for Inhibitors and Substrates of Cytochrome P450 3A4 (AID 884); note: series mostly up to about 57 µM; nearly all actives have a fitted effect of over 50% in size
Summary of the method: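 20 nM human CYP3A4 with 25 uM Luciferin-PPXE (at KM) in 200 mM KPO4, preincubated 10 min with compound; NADPH regeneration started a 60 min RT reaction. Luciferin detected by luminescence, normalized to 57 uM ketoconazole as full inhibition.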

[2] = Cell Viability - LYMP2-001 (AID 921); note: series mostly up to about 92 µM; nearly all actives have a fitted effect of over 70% in size
Summary of the method: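 CellTiter-Glo luminescence (intracellular ATP) after 24 hr compound exposure at 37 C, 2500 lymphoblastoid cells/well in complete medium. AC50 fitted with standard Hill equation; tetraoctylammonium bromide positive control.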

[3] = MultiTox-Fluor Cytotoxicity Assay - LYMP1-001 - Dead Cells (AID 946);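 note: cells exposed to compound for 16 h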
Summary of the method: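 AC50 from Hill fit of concentration-response; data normalized to DMSO (basal) and 15 uM tetraoctylammonium bromide (100%). LYMP1-001 lymphoblastoid cells, 2500/well, 16 hr compound at 37 C; dead-cell protease fluorescence, Ex/Em 485/520.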

[4] = MultiTox-Fluor Cytotoxicity Assay - LYMP1-001 - Live Cells (AID 947)
[5] = Cell Viability - LYMP1-002 - Assay at 16 hr (AID 948)
Summary of the method: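 LYMP1-002 human lymphoblastoid cells, 2500/well; 5 hr 37 C; cpd 16 hr 37 C; CellTiter-Glo 30 min RT; luminescence (ATP). Concentration-response, Hill-fit AC50. Pos ctrl tetraoctylammonium bromide.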

[6] = MultiTox-Fluor Cytotoxicity Assay - LYMP1-002 - Live Cells (AID 955);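 note: cells exposed to compound for 16 hours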
Summary of the method: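 Cytotoxicity in the human lymphoblastoid line LYMP1-002 is measured as loss of live-cell protease activity after 16 h treatment in complete culture medium. AC50 is derived from Hill-equation fits of qHTS concentration-response data.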

[7] = MultiTox-Fluor Cytotoxicity Assay - LYMP1-002 - Dead Cells (AID 960);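 note: cells exposed to compound for 16 h at 37 °C; nearly all actives have a fitted effect of over 60% in size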
Summary of the method: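 Acute cytotoxicity in a human lymphoblastoid line is scored as rising dead-cell protease signal after 16 hr exposure at 37 C, measured fluorometrically (485/520).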

[8] = MultiTox-Fluor Cytotoxicity Assay - LYMP1-003 - Dead Cells (AID 961);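 note: cells exposed to compound for 16 h at 37 °C; nearly all actives have a fitted effect of over 70% in size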
Summary of the method: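 Human lymphoblastoid LYMP1-003 cells (2500/well) were treated with compounds for 16 hr at 37 C in complete medium. Dead-cell protease release was read by bis-AAF-R110 fluorescence (Ex/Em 485/520). AC50 came from Hill fits, normalized to DMSO and 15 uM tetraoctylammonium bromide.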

[9] = MultiTox-Fluor Cytotoxicity Assay - LYMP1-003 - Live Cells (AID 962);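 note: cells exposed to compound for 16 hours at 37 °C; cytotoxic hits lower the live-cell protease signal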
Summary of the method: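 Cells plated at 2500 per well and incubated 5 hr; compounds added and incubated 16 hr at 37 C; MultiTox-Fluor reagent added for 60 min at room temperature; fluorescence of liberated AFC measured at 405/510 nm.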

[10] = Cell Viability - LYMP1-003 - Assay at 24 hr (AID 963)
Summary of the method: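 Acute toxicity in LYMP1-003 lymphoblastoid cells: 24 hr compound treatment at 37 C, ATP measured with CellTiter-Glo after 30 min at room temperature. AC50 derived by fitting the Hill equation to qHTS titrations.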

[11] = Cell Viability - LYMP1-003 - Assay at 40 hr (AID 964); note: series mostly up to about 92 µM; nearly all actives have a fitted effect of over 60% in size
Summary of the method: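 This qHTS cytotoxicity screen treats human lymphoblastoid cells (LYMP1-003) with compounds for 40 hr and quantifies cellular ATP via luciferase luminescence.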

[12] = Cell Viability - LYMP2-003 (AID 965);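 note: cells exposed to compounds for 24 h before reading; nearly all actives have a fitted effect of over 50% in size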
Summary of the method: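 CellTiter-Glo luminescence (cellular ATP) after 24 h compound exposure at 37 C in complete medium; 2500 cells/well, 5 h settling beforehand. Concentration-response fitted to standard Hill equation for AC50. Tetraoctylammonium bromide served as positive control.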

[13] = Cell Viability - LYMP2-004 (AID 966); note: nearly all actives have a fitted effect of over 65% in size
Summary of the method: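 Acute toxicity is scored as a concentration-dependent drop in intracellular ATP, quantified by luciferase luminescence, in human lymphoblastoid cells exposed to compound for 24 hr. AC50 derives from Hill-equation modelling.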

[14] = Cell Viability - LYMP2-005 (AID 967); note: series mostly up to about 92 µM
Summary of the method: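 Steps: seed 2500 LYMP2-005 cells/well, incubate 5 h at 37 C, add compound, incubate 24 h at 37 C, add CellTiter-Glo, wait 30 min at RT, read luminescence. Concentration-response data fitted to Hill equation for AC50.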

[15] = Cell Viability - LYMP2-009 (AID 968); note: series mostly up to about 92 µM; nearly all actives have a fitted effect of over 55% in size
[16] = Cell Viability - LYMP2-011 (AID 969); note: nearly all actives have a fitted effect of over 60% in size
Summary of the method: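 Acute toxicity is scored as a concentration-dependent drop in intracellular ATP of a human lymphoblastoid line after 24 hr treatment. Values are AC50s modeled with the Hill equation.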

[17] = Cell Viability - LYMP2-013 (AID 970); note: series mostly up to about 92 µM; nearly all actives have a fitted effect of over 55% in size
Summary of the method: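 Acute toxicity was measured in human lymphoblastoid cells (2500/well) exposed to compound titrations for 24 hr, with ATP luminescence (CellTiter-Glo) as read-out and AC50 fitted by Hill equation.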

[18] = Cell Viability - LYMP2-015 (AID 971); note: nearly all actives have a fitted effect of over 55% in size
Summary of the method: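 Acute toxicity was scored as a concentration-dependent drop in intracellular ATP in lymphoblastoid cells after 24 hr compound exposure in complete medium. Detection used CellTiter-Glo luciferase luminescence.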

[19] = Cell Viability - LYMP2-017 (AID 972);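 note: series mostly up to about 92 µM; cells exposed to compound for 24 hours at 37 °C; nearly all actives have a fitted effect of over 55% in size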
Summary of the method: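 Steps: plate 2500 lymphoblastoid cells per well; incubate 5 hr at 37 C; add compound across a concentration series and incubate 24 hr at 37 C; add CellTiter-Glo and read luminescence after 30 min at room temperature; fit Hill curves for AC50.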

[20] = Cell Viability - LYMP2-019 (AID 973); note: nearly all actives have a fitted effect of over 55% in size
Summary of the method: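 Cells plated at 2500/well and allowed 5 hr at 37 C before compound addition. After 24 hr incubation, CellTiter-Glo reagent was added, plates sat 30 min at room temperature, and luminescence was recorded.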

[21] = Cell Viability - LYMP2-021 (AID 974)
Summary of the method: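 Concentration-response cytotoxicity in a human lymphoblastoid line: 24 hr treatment at 37 C in complete culture medium, tetraoctylammonium bromide as positive control, luminescent ATP quantitation as viability measure.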

[22] = Cell Viability - LYMP2-023 (AID 975)
Summary of the method: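 Concentration-dependent drop in intracellular ATP measures acute cytotoxicity in a human lymphoblastoid line treated for 24 hours in complete culture medium. AC50 values are taken from Hill-equation fits of qHTS data.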

Measured: Potency

Chain of Cytochrome P450 3A4 (Homo sapiens) (P08684 whole entry, looked up): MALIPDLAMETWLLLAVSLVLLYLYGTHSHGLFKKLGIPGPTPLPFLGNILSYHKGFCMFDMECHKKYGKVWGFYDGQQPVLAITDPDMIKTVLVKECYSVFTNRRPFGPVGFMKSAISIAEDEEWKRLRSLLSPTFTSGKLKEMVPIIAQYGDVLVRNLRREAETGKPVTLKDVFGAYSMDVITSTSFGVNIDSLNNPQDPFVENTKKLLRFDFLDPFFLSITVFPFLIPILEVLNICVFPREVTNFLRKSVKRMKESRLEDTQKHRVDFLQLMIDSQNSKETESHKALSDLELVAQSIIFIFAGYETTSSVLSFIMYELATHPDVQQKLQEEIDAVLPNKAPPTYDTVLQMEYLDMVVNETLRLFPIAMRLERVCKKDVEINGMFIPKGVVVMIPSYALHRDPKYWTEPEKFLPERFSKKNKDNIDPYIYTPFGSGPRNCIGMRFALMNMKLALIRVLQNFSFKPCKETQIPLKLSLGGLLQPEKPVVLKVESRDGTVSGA

Cc1cccc(O)c1C
inactive: [1] | [2] | [3] | [4] | [5] | [6] | [7] | [8] | [9] | [10] | [11] | [12] | [13] | [14] | [15] | [16] | [17] | [18] | [19] | [20] | [21] | [22]
